The whole screen tested about 2,400 compounds, of which about 580 (24%) were called active. These entries were drawn from the full list. A number with no mark means an inactive call.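 The calls were made as follows: active = activity change at or above the mean plus 3 SD of buffer wells without dofetilide, per plate; inactive = the rest.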

The source of these data is PubChem BioAssay AID1942 (Johns Hopkins Ion Channel Center, 2009).

The assay deals with Potassium voltage-gated channel subfamily KQT member 2 (Rattus norvegicus) (UniProt O88943). The experiment in a line: rat KCNQ2 channel activation by compounds alone, confirmation, counter-screen for hERG block protector project, cell-based, CHO, FluxOR thallium flux (AID 1942).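 Also: normalized value minus buffer-control mean plus three SD of buffer wells.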 The conditions noted are these: CHO-KCNQ2 cells, FluxOR thallium flux fluorescence; at 10 µM; stronger effect = higher value. In general terms: A counterscreen serves to expose hits that act by an unwanted route or on another target.
Sequence of Potassium voltage-gated channel subfamily KQT member 2 (Rattus norvegicus) (O88943 whole entry, looked up): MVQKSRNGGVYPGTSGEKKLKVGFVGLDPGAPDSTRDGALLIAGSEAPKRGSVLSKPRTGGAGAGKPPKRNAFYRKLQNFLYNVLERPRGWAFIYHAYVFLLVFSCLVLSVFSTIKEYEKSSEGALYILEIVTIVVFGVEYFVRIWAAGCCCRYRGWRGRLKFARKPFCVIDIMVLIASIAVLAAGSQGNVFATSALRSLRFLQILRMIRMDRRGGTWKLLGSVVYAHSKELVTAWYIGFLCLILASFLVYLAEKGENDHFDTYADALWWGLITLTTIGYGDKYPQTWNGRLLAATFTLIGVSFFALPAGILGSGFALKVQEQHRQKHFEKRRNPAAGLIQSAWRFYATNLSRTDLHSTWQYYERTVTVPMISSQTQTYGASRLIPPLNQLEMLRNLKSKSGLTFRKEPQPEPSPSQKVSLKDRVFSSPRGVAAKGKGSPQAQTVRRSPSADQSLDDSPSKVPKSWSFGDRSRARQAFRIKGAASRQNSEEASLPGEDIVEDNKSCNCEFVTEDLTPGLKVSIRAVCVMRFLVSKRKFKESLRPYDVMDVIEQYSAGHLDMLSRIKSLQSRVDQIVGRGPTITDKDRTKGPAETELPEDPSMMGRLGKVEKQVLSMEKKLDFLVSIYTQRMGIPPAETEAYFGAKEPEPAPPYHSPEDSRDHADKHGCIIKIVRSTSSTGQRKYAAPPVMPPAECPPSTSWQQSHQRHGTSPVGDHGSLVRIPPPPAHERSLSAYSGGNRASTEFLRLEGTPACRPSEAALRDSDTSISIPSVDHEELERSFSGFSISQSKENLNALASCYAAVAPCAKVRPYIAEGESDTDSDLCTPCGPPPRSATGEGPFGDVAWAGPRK
In the case of `CCOC(=O)CN1C(=O)SC(Nc2ccc(C)cc2)C1=O` (configuration not stated), the activity change, less the hit threshold is -7%.

As for `Cc1ccc(C(=O)NC2CCC(C)CC2)o1` (configuration not stated), the activity change, less the hit threshold was -20.7%.

With `O=C(Nc1c[nH]c(=O)[nH]c1=O)c1ccc2c(c1)C(=O)N(c1cccc([N+](=O)[O-])c1)C2=O`, the activity change, less the hit threshold was -9.9%.

As to `Cc1c(N2C(=O)/C(=C\c3ccccc3O)SC2=S)c(=O)n(-c2ccccc2)n1C`, the activity change, less the hit threshold is 68.6% (active).

Regarding `S=c1[nH]cnc2scc(-c3ccc(Cl)cc3)c12`, the activity change, less the hit threshold was 18.2% (active).

As to `CCc1nnc(NC(=O)CSc2nc(-c3ccccc3)cc(-c3ccc(OC)cc3)c2C#N)s1`, the activity change, less the hit threshold was -24.2%.

As for `CCOC(=O)Cc1csc(NC(=S)NC(=O)c2ccc(C)cc2)n1`, the activity change, less the hit threshold was -3.1%.

With `O=C(NC(=S)Nc1ccc(N2CCOCC2)c(Cl)c1)c1sc2ccccc2c1Cl`, the activity change, less the hit threshold is -10.6%.

Regarding `Cc1ccc(C(=O)NNc2cc(N3CCCC3)nc(N3CCCC3)n2)cc1`, the activity change, less the hit threshold is 16.1% (active).

As to `O=C(CCCc1c[nH]c2ccccc12)Nc1ccc(S(=O)(=O)Nc2ncccn2)cc1`, the activity change, less the hit threshold is -22%.

On to `CCCCCN(C(=O)CCC(=O)OCC(=O)N(C)C1CCCCC1)c1c(N)n(CCCC)c(=O)[nH]c1=O`, for which the activity change, less the hit threshold is -22.7%.

For `Cc1cccc(C(=O)NC(=S)NNC(=O)c2ccc(Cl)cc2)c1`, the activity change, less the hit threshold is -29%.

Consider `CCCNC(=O)N1CCN(S(=O)(=O)c2ccc(C)cc2)CC1`, for which the activity change, less the hit threshold was -17.2%.

As to `O=C1NC(=S)/C(=C\c2ccc(-c3ccccc3Cl)o2)S1`, the activity change, less the hit threshold is -18.7%.

For `c1ccc2oc(-c3nn4c(Cn5cnc6ccccc65)nnc4s3)cc2c1`, the activity change, less the hit threshold is -19.1%.

Turning to `COCCN1C(=O)c2oc3cc(C)c(C)cc3c(=O)c2C1c1ccc(O)cc1` (configuration not stated), the activity change, less the hit threshold was -0.6%.

Consider `CCOC(=O)C(=CNc1cccc(C)n1)C(=O)OCC`, for which the activity change, less the hit threshold is -11.8%.

Turning to `CCOc1ccc2nc(/N=C/c3nc(-c4ccccc4)oc3O)sc2c1`, the activity change, less the hit threshold was -11.5%.

For `Cn1nc(C(=O)Nc2ccc3c(c2)OCO3)c2ccccc2c1=O`, the activity change, less the hit threshold is -16.1%.

Regarding `C/C(=N\NC(=S)Nc1c(C)cccc1C)c1cc2ccccc2o1`, the activity change, less the hit threshold was -16.4%.

For the compound `Cc1cc(S(=O)(=O)Nc2ccc(C(=O)N3CCN(C(=O)c4ccco4)CC3)cc2)ccc1F`, the activity change, less the hit threshold was 3.4% (active).

Regarding `CSC(=S)N/N=C(\C)c1ccccc1`, the activity change, less the hit threshold was 42.3% (active).

As to `CC(=O)c1ccc2c(c1)OCCOCCOCCO2`, the activity change, less the hit threshold was -20.1%.

As to `Cc1cc(C)c2nc(NC(=O)CN3C(=O)NC4(CCCC4)C3=O)sc2c1`, the activity change, less the hit threshold is -9%.

With `Cc1ccc(C(C)NC(=O)C2CCCC2)cc1C` (configuration not stated), the activity change, less the hit threshold is 37.3% (active).

Consider `Cc1ccc(C(=O)Nc2sc3c(c2C(=O)O)CCCCC3)o1`, for which the activity change, less the hit threshold is -23.9%.

On to `COc1cc(OC)cc(C(=O)OCC(=O)N(C)c2ccccc2)c1`, for which the activity change, less the hit threshold was -28%.
